The campaign covered roughly 96,000 compounds. About 80 (0.08%) were called active. No rule for the calls is given here. Only a sample is shown. Results with a measured potency or affinity are listed apart. Residues, ends and D or L forms follow the SMILES beside them.
biological target: Alkaline phosphatase, placental type (Homo sapiens) (UniProt P05187); experiment: PLAP enzyme inhibitors, biochemical, luminescence, HTS (AID 690); details: purified PLAP, luminescent substrate; at 20 µM; stronger effect = higher value
Sequence (P05187 whole entry, looked up): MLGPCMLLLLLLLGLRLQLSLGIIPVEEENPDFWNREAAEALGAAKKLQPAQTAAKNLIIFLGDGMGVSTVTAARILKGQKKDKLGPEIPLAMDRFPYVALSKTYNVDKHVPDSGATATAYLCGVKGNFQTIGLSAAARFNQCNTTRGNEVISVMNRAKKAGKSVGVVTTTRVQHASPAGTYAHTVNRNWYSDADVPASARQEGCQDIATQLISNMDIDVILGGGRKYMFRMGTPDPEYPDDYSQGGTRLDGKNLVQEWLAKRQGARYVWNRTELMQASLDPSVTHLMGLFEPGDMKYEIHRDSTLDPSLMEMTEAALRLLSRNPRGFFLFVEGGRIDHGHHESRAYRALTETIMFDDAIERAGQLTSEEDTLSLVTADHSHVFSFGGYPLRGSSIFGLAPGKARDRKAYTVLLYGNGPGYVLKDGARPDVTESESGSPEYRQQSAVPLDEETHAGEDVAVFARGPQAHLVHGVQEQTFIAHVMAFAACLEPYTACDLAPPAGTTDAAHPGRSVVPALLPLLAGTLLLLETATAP

inhibition, inactive:
Cc1cc2cc(CN(CCCO)S(=O)(=O)c3cccc4nsnc34)c(=O)[nH]c2cc1C -57.9%, O=C(CCCn1c(SCC(=O)NCC2CCCO2)nc2ccccc2c1=O)NCC1CCCO1 (stereo unspecified) -4.3%, O=C(CCCn1c(SCC(=O)NCC2CCCO2)nc2ccccc2c1=O)NCc1ccccc1 (stereo unspecified) -31.1%, CC(C)(C)c1nn(-c2ccccc2)c2[nH]c(=O)c(CNc3ccc4c(c3)OCCO4)cc12 -71.4%, Cc1ccc(C(=O)CN(C(=O)c2ccc(Cl)c(Cl)c2)N2C(=O)C3CCCCC3C2=O)cc1 (stereo unspecified) -10.4%, O=C(/C=C/NNC(=O)c1cccc(Br)c1)c1cccc(Br)c1 -55.3%, CCC(=O)Nc1cccc(C(=O)/C=C/c2ccccc2)c1 -3.5%, O=C(CCN1C(=O)c2ccccc2C1=O)NC1=NCCS1 8.9%, CCOC(=O)C1=NN(c2ccccc2)C(=O)/C1=C\c1ccc(N(C)C)cc1 2.6%, CC1=NOC(=O)/C1=C/c1ccc(N(C)C)cc1 -1.4%, Cc1ccc(C(=O)Nc2nc3ccc(S(C)(=O)=O)cc3s2)s1 1.6%, Cc1ccc(CS/C(Nc2ccccc2C)=C(\C#N)C(=O)NCc2ccco2)c(C)c1 -32.5%, CC(C)Oc1ccc(CNC(=O)CC(c2ccccc2)c2cc(Cl)ccc2O)cc1 (stereo unspecified) -26.3%, CCc1c(C#N)c(N)nc(SCC(=O)OCc2ccccc2)c1C#N 14.4%, COC(=O)CSc1nsc(SCC(=O)OC)c1C#N 13.1%, O=C(O)CSCc1ccc(Cl)cc1 -5.7%, c1ccc(SCCc2ccncc2)cc1 -3.2%, c1ccc2c(CSCCc3ccncc3)cccc2c1 -15.7%, CS(=O)(=O)NCCSCc1ccc(Cl)cc1 -9.2%, CCn1c(C)c(C(C)=O)c(N2CCN(c3ccccc3)CC2)nc1=S -3.4%, O=C(NCc1ccc2c(c1)OCO2)C1CCCN(S(=O)(=O)c2cccc3nonc23)C1 (stereo unspecified) -13.3%, O=C1N2CCSC2=NC1(Nc1ccccn1)C(F)(F)F (stereo unspecified) 2%, CCC(CC)NC(=O)Cc1ccccc1[N+](=O)[O-] -5.8%, COc1ccc(CNC(=O)c2ccccc2[N+](=O)[O-])cc1 -9.5%, Cc1ccc(N(CC(=O)NCc2ccncc2)S(C)(=O)=O)cc1Cl -7%, O=C(CSc1nnc(Cn2nnc3ccccc32)o1)N(Cc1ccc(F)cc1)c1ccccc1 2.6%, CCSc1nc2c(cnn2-c2ccc(C)c(C)c2)c(=O)[nH]1 -20.6%, CCOC(=O)CN1C(=O)S/C(=C/c2ccc(N3CCCCC3)o2)C1=O -4.2%, COC(=O)CN1C(=O)S/C(=C/c2ccc(N3CCCCC3)o2)C1=O -25.9%, CCO/C=C1/C(=O)N(CC)c2ccccc21 4.3%, O=C(OCC(O)CN1CCCCC1)C12CC3CC(CC(C3)C1)C2 (stereo unspecified) -58.5%, COC(=O)C(N)Cc1ccc(O)cc1 (stereo unspecified) 18.8%, COC(=O)C(CC(C)C)NC(=O)C(N)Cc1ccccc1 (stereo not drawn) (H-Phe-Leu-OMe; configuration not given here) -5.6%, O=C(CC(NC(=O)c1ccccc1Cl)c1ccccc1)Nc1ccc2c(c1)OCO2 (stereo unspecified) 2.4%, Cc1cccc(NC(=O)C2c3ccccc3C(=O)N3CCc4ccccc4C23)n1 (stereo unspecified) 2.2%, COc1cc(/C=C(/C(=O)c2cccs2)c2nc3ccccc3[nH]2)ccc1O 33.6%, O=C(/C(=C/c1ccc(Cl)cc1)c1nc2ccccc2[nH]1)c1cccs1 -30.3%, COc1cc(CNCCc2ccc(F)cc2)ccc1OCc1ccc(Cl)nc1 -50.6%, O=C(N1CCOCC1)C12CC3CC(C1)CC(c1ccccc1)(C3)C2 -20.7%, CSC1=N/C(=C\c2ccc(C)cc2)C(=O)S1 1.7%, CCSC1=N/C(=C\c2ccc(C(=O)O)cc2)C(=O)S1 11.5%, Cn1nc([N+](=O)[O-])nc1N1CCN(c2ccc(F)cc2)CC1 20.5%, CCOC(=O)N1CCC(NC(=O)C(CC(C)C)NC(=O)C2CCC(C)CC2)CC1 (stereo unspecified) -63.6%, CCN(CC)C(=O)Cn1c(=O)n(-c2ccccc2)c(=O)n1CC(=O)N(CC)CC 8.2%, COC(=O)c1cn[nH]c1NC(=S)Nc1ccc(C)cc1Cl -10%, COC(=O)c1cn[nH]c1NC(=S)Nc1ccc(Cl)c(Cl)c1 -146%, CN(C)S(=O)(=O)c1cccc(C(=O)Nc2cc(Cl)cc(Cl)c2)c1 -58.5%, Cc1noc(C)c1COC(=O)COc1ccc2c(C)cc(=O)oc2c1 8.3%, CCOC(=O)/C(C#N)=C1/C=Cc2ccccc2N1CC 3.8%, CCN1C(=C2C(=O)c3ccccc3C2=O)C=Cc2ccccc21 46.7%, CCOc1ccc(CSC(=N)N)cc1[N+](=O)[O-] -79.6%, CCCCCOc1ccc(CSC(=N)N)cc1[N+](=O)[O-] 34.2%, CCN1/C(=C/C(=O)c2ccco2)Sc2ccccc21 -0.2%, CCN1/C(=C2\OC(=S)N(C)C2=O)Sc2ccccc21 13.9%, CCN(CC)S(=O)(=O)c1ccc(C(=O)Nc2cc(C)cc(C)c2)cc1 6%, Cc1ccc2nc(SCC(=O)Nc3ccc4c(c3)OCCO4)[nH]c2c1 -75.7%

Reference: PubChem BioAssay AID690 (Sanford-Burnham Center for Chemical Genomics, 2007)
